Screening data as filed in PubChem BioAssay.
Pf growth 96h – Primary qHTS for delayed death inhibitors of the malarial parasite plastid, 96 hour incubation; P. falciparum luciferase reporter growth, 96 h; Potency, µM (top dose mostly 28.7 µM), for inactives: top-dose activity change, negative = inhibition, actives largely listed as inhibitors; 6.9% of 320,000 active; AID 504834, 2011; further: potency means the concentration at half of the fitted maximal effect; on the % scale 0 is the no-effect control and ±100 the full control effect
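Delayed-death screen, second-generation endpoint: infected erythrocytes, 2% hematocrit, 0.05% parasitemia final; 96 hours at 37 C, 5% CO2; luciferase detection reagent; luminescence decrease equals reduced growth.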
Marburg entry inh – qHTS for inhibitors of binding or entry into cells for Marburg Virus. Marburg virus pseudotyped entry inhibition, cell reporter. Potency, µM (doses to about 37.8 µM), for inactives: top-dose activity change, negative = inhibition, usual class: inhibitors. 1.8% of 300,000 active; calls by dose curve; tested in HEK293 cells; further: potency means the concentration at half of the fitted maximal effect; on the % scale 0 is the no-effect control and ±100 the full control effect
Pf growth 48h – Primary qHTS for delayed death inhibitors of the malarial parasite plastid, 48 hour incubation; Potency, µM (doses to about 28.7 µM), for inactives: at the top dose activity change, negative = inhibition, usual class: inhibitors; P. falciparum luciferase growth in erythrocytes, 48 h; 5.9% of 310,000 active; further: potency means the concentration at half of the fitted maximal effect; on the % scale 0 is the no-effect control and ±100 the full control effect
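Here the parasites carry a stable luciferase gene and grow inside erythrocytes in Albumax-based RPMI medium with compound for one erythrocytic cycle. Activity is scored as loss of luminescent signal.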
Shiga toxin inh – A qHTS for Small Molecule Inhibitors of Shiga Toxin; Vero cells, Shiga toxin protein synthesis inhibition reporter; inhibition, % at 38.7 µM; 9.2% of 290,000 active; in the data active means inhibition mostly above about 28%, no sharp cut-off; inactive means mostly below about 43%; further: 0% is about no effect
CHX counter – Cycloheximide Counterscreen for Small Molecule Inhibitors of Shiga Toxin; cell reporter, cycloheximide protein synthesis inhibition counterscreen; max response, %; 12% of 300,000 active; AID 2314, 2010; in the data active means max response mostly above about 13%, no sharp cut-off; inactive means mostly below about 14%; further: read at 38.3 µM for the half of the compounds with a filed dose; 0% is about no effect
LASV entry inh – qHTS for Inhibitors of binding or entry into cells for Lassa Virus | Lassa virus pseudotype entry inhibition, cell reporter | Potency, µM (titrated, usually from 37.9 µM), for the others: at the highest dose activity change, negative = inhibition, hits mostly inhibitors | 1.2% of 300,000 active | AID 540256, 2011; calls by dose curve; tested in HEK293 cells; further: potency means the concentration at half of the fitted maximal effect; on the % scale 0 is the no-effect control and ±100 the full control effect; nearly all actives have a fitted effect of over 50% in size
* = called active by the depositor; ? = inconclusive; · = no result shown; + = active, no number; [ ] = remark or other dose. Most compounds without a hit are left out; they make up all but 19% or so of the library. Unless noted, the call rests on the fitted dose curve; in most records, active means well fitted inhibition curve with a large enough effect; inconclusive means small, poorly fitted or top-dose-only effect, or another doubt; inactive means no such curve, though single readings can be large or run the other way.

SMILES	Pf growth 96h	Marburg entry inh	Pf growth 48h	Shiga toxin inh	CHX counter	LASV entry inh
CCOC(=O)CSc1cc(=O)n(CC)c2ccccc12	10µM*	-23%	9%	-8	-3	21%
Cc1ccccc1CN(c1ccc(C(=O)Nc2ccccc2C(=O)N2CCCC2)cc1)S(C)(=O)=O	35%	?	·	-18	-4	?
O=C(CCc1ccccc1)c1c(O)cc(O)cc1O	-10%	·	14%	6	+	·
CN1CCN(S(=O)(=O)c2ccc(CNC(=O)c3ccccc3)s2)CC1	?	-5%[46.1 µM]	-16%	-8	-2	?
CCCC(=O)Nc1cc(S(=O)(=O)N2CCCCC2)ccc1N1CCOCC1	?	·	-29%	·	·	·
C=C1C=CS(=O)(=O)N(C(C)C(=O)OC)C1 (stereo not drawn)	·	·	·	-9	0	·
Cc1ccc(C[n+]2c(-c3ccc(C)cc3)cc(-c3ccc(C)cc3)cc2-c2ccc(C)cc2)cc1	?	·	0.33µM*	·	·	·
CC(C)Oc1ccc(/C=N/NC(=O)C(CSCc2ccccc2)NC(=O)c2ccc([N+](=O)[O-])cc2)cc1 (stereo not drawn)	?	-7%	12µM*	2	0	?
C/C(=N\Nc1cc(Cl)nc(C)n1)c1ccccc1	121%	?	37%	46*	28*	-22%
CCC(=O)N1CCc2cc(S(=O)(=O)CCC(=O)Nc3ccc(OC)cc3)ccc21	?	·	5%	-3	-1	·
O=C(c1ccc(CN2CCOCC2)cc1)N1CCC(Cc2ccccc2)CC1	2.9µM*	9%	-22%	-15	-6	-18%
Clc1ccccc1CSC1=NCCN1	23%	-23%[46.1 µM]	15µM*	9	12	-16%[46.1 µM]
Cn1cc(O)nc1NC(=O)Nc1cccc(Cl)c1	-13%	·	39%	·	·	·
Cc1nc2ccccc2cc1C(=O)O	11%	?	·	21	5	19%
Cc1oc(C(C)(C)C)cc1C(=O)Nc1cccc(C(=O)O)c1	·	?	82%	80*	37*	11%
CCc1cccc(N(C)C(N)=Nc2cccc3ccccc23)c1	9.5µM*	11µM*	13µM*	-7	-4	13µM*
CCCN(CCC)C(=O)Cc1ccc(F)cc1	-48%[1.15 µM]	16%[46.1 µM]	-10%	-1	-2	23%
Cc1ccc(C)c(OCC(=O)NNC(=O)CSC(=S)N2CCCC2)c1	0%	7%	-1%	·	·	-5%
CC1CCc2onc(C(=O)N3CCN(c4cccc(C(F)(F)F)c4)CC3)c2C1 (stereo not drawn)	·	·	·	·	·	-24%[46.1 µM]
CCNC(=S)N/N=C/c1c(Cl)cccc1Cl	?	-1%	0%	-12	-3	18%
O=C(CCCN1C(=O)/C(=C/c2ccccc2Cl)SC1=S)Nc1cccnc1	87%	·	?	42*	29*	·
COc1ccc(NC(C)=O)cc1NC(C)C(=O)Nc1cc(C(F)(F)F)ccc1N1CCOCC1 (stereo not drawn)	?	-2%	3.7µM*	-14	-2	3%
Clc1ccc(OCCSc2ncccn2)cc1	?	?	195%	117*	55*	22%
CNc1nc(N)c([N+](=O)[O-])c(NC2CCCCC2)n1	?	13%	-27%	-13	-12	?
O=C(N/N=C/c1sc(=O)n(Cc2ccc(Br)cc2)c1Cl)c1ccco1	2.6µM*	?	3.7µM*	3	22*	?
SMILES	Pf growth 96h	Marburg entry inh	Pf growth 48h	Shiga toxin inh	CHX counter	LASV entry inh
Cc1[nH]ccc(=O)c1Cc1c(Cl)cccc1Cl	?	?	16%	-8	-2	-13%[46.1 µM]
COC(=O)c1ccc(C2c3[nH]c4ccccc4c3C[C@H]3C(=O)N(C)CC(=O)N23)cc1 (stereo partly drawn)	?	?	?	-4	-4	-4%[46.1 µM]
O=C(Nc1ccccc1)N1CCc2c([nH]c3ccccc23)C1C(F)(F)F (stereo not drawn)	?	?	?	5	-2	?
CCOC(=O)COc1cc(Br)c(/C=N/Nc2ccccc2)cc1OC	10µM*	-19%	8.3µM*	-7	-1	?
Cc1cccc2nc(-c3cccc(NC(=O)Cc4ccccc4)c3)cn12	-25%	?	-20%	37	17	-10%
O=C(c1cc2ccccn2n1)N1CCN(c2cccc(C(F)(F)F)c2)CC1	9.3µM*	0%	5%	-8	-1	-5%
O=C(c1ccc(-c2nc3ccccc3s2)o1)N1CCN(c2ccccc2O)CC1	5.2µM*	?	?	45	37*	?
NC(=O)CSc1nc2ccc(NC(=O)COc3ccccc3Cl)cc2s1	·	0%[46.1 µM]	·	·	·	11%[46.1 µM]
Cc1onc(NC(=O)NC(=O)c2ccccc2F)c1Br	18%	?	30%	37	21*	?
COc1cc(CN2CC(=O)N(c3cc(Cl)ccc3C)C2=S)cc(OC)c1OC	-17%	·	2.6µM*	-9	-4	·
Cc1ccc(S(=O)(=O)N(C)/N=C/c2ccc(C(=O)O)cc2)cc1	?	·	-7%	21	5	·
COc1ccc(OCCSc2ncccn2)cc1	?	?	194%	113*	46*	?
O=c1[nH]c2ccccc2c(O)c1O	10µM*	·	13µM*	-9	1	·
O=C1NC(=Nc2cccc(Cl)c2)SC1Cc1cccc(Cl)c1Cl (stereo not drawn)	10µM*	-23%	-10%	-6	-7	?
Cc1cc(=O)oc2cc(OC(=O)c3ccco3)ccc12	25%	·	0%	-2	4	·
Cc1nc(SCC(=O)NC2CCCC2)c2c(C)c(C)sc2n1	-11%	25%[46.1 µM]	?	15	-4	7%
CNC(=O)C(N)CSC(C)C1=C(C)c2cc3[n-]c(cc4nc(cc5[n-]c(cc1n2)c(C)c5CCC(=O)O)C(CCC(=O)O)=C4C)c(C)c3C(C)SCC(N)C(=O)NC.[Fe+2] (stereo not drawn)	?	·	-41%	·	·	·
